Source: PubChem BioAssay
The source made the active and inactive calls.

Assays:
Albumin (Bos taurus) = Albumin (Bos taurus) (UniProt P02769); test: compounds binding labelled BSA control protein – biochemical, small-molecule microarray, Alexa647 label, 635/667 nm fluorescence, artefact control for SMM control protein annotation, profiling panel (AID 1118); conditions: BSA-A647 binding, fluorescence 635 nm, higher = more signal;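 further: score merges 667 nm emission intensity and signal-to-noise per printed compound spot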
[1] = probe aXIP binding to arrayed compounds – biochemical, NeuroSMM set, 635/667 nm fluorescence, primary screen (AID 1119); conditions: small-molecule microarray, higher = more signal, called active from +8 up or from −8 down;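 further: probe is the protein aXip251-270 applied at 1 µg/mL to compound-printed slides; binding of probe to printed compounds measured as 667 nm fluorescence plus signal to noise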
[2] = probe aNOTCH3 binding on compound microarray – biochemical, small-molecule microarray, 635/667 nm fluorescence, primary screen (AID 1120); conditions: higher = more signal;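 further: probe is a biotin-tagged antibody raised against NOTCH3 rather than NOTCH3 protein; score merges spot fluorescence near 667 nm with spot signal to noise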
[3] = probe aNOTCH2 binding on compound microarray – biochemical, small-molecule microarray, 635/667 nm fluorescence, primary screen (AID 1121); conditions: higher = more signal;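 further: score merges feature fluorescence read at 667 nm with its signal to noise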
[4] = target: Carbonic anhydrase 2 (Homo sapiens) (UniProt P00918); test: compounds binding carbonic anhydrase 2 – biochemical, small-molecule microarray, Alexa647-labelled CAII, profiling panel (AID 1122); conditions: CAII-A647 binding fluorescence, higher = more signal
[5] = COS7 lysate on small-molecule microarray, probe aHis, 635 nm (AID 1123); conditions: COS7 cell lysate, fluorescence, higher = more signal;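 further: z-score combines 667nm fluorescence intensity with signal-to-noise per printed compound spot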
[6] = probe aLAP1 signal on lysate-treated microarray – cell lysate, small-molecule microarray, COS7 lysate, primary screen (AID 1124); conditions: probe aLAP1, fluorescence, higher = more signal;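 further: lysate comes from COS7 cells expressing LAP1 and is applied at 0.3 µg/mL; score merges spot fluorescence near 667 nm with signal-to-noise over triplicate slides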
Sam68 (KHDRBS1) = test: compounds binding KHDRBS1 protein – biochemical, small-molecule microarray, 635 nm fluorescence, primary screen (AID 1125); conditions: higher = more signal;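 further: score merges 667 nm channel intensity with signal to noise over triplicate slides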
[7] = test system: Chordin-like protein 2 (CHRDL2); test: compounds binding chordin-like 2 – biochemical, small-molecule microarray, 635 nm fluorescence, primary screen (AID 1126); conditions: fluorescence 635 nm, higher = more signal;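 further: printed compound slides probed with Chrdl2 protein at 4 µg/mL for 1 h at 4 C; score merges 667 nm emission intensity with signal to noise over three replicate slides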
[8] = target: Concanavalin-A (Canavalia ensiformis) (UniProt P02866); test: compounds binding concanavalin A lectin – biochemical, small-molecule microarray, Alexa647 label, 635 nm, artefact control for SMM control protein annotation, primary screen (AID 1127); conditions: ConA-A647 binding fluorescence, higher = more signal;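 further: z combines 667 nm emission intensity with signal-to-noise across three replicate slides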
[9] = compounds binding Alexa647 anti-His antibody – biochemical, small-molecule microarray, 635 nm fluorescence, artefact control for SMM control protein annotation, primary screen (AID 1128); conditions: higher = more signal;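 further: score merges feature fluorescence with signal-to-noise for each printed compound spot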
[10] = test system: Human papillomavirus type 1a E7 protein (residues 1-88); test: HPV1a E7 small-molecule binders, primary screen, biochemical, small-molecule microarray, residues 1-88, 635 nm (AID 1129); conditions: small-molecule microarray binding, fluorescence 635 nm; higher = more signal
[11] = target: Focal adhesion kinase 1 (Homo sapiens) (UniProt Q05397); test: PTK2 protein binding on printed compound slides – biochemical, small-molecule microarray, 635/667 nm fluorescence, BSA, DTT, primary screen (AID 1130); conditions: 635 nm fluorescence, higher = more signal;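 further: composite of spot emission at 667 nm and signal to noise over triplicate slides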
[12] = test system: Fibrinogen (Alexa647-labelled); test: Alexa647-fibrinogen binding to printed small molecules – biochemical, small-molecule microarray, 635/667 nm fluorescence, artefact control for SMM control-protein annotation, profiling panel (AID 1131); conditions: fibrinogen-A647 binding fluorescence, higher = more signal;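 further: z-score merges 667 nm fluorescence with per-spot signal-to-noise over triplicate slides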
[13] = target: Follistatin (Homo sapiens) (UniProt P19883); test: FST protein binding to printed compounds – biochemical, small-molecule microarray, 635/667 nm fluorescence, primary screen (AID 1132); conditions: 635 nm fluorescence, higher = more signal
[14] = target: Fibroblast growth factor 2 (Homo sapiens) (UniProt P09038); test: basic fibroblast growth factor binding to printed compounds – biochemical, small-molecule microarray, 635/667 nm fluorescence, primary screen (AID 1133); conditions: FGF2, fluorescence 635/667, higher = more signal
[15] = JC-1 mitochondrial potential readout, lung cancer cells – cell-based, A549, JC-1 fluorescence, basal, 24 h, 100 nL, profiling panel (AID 1138); conditions: higher = more signal;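 further: A549 lung adenocarcinoma cells under basal conditions with no added stimulus; test concentration not given here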
Lefty1 = Lefty1 protein binding to printed compounds – biochemical, small-molecule microarray, 635/667 nm fluorescence, primary screen (AID 1139); conditions: fluorescence 635/667, higher = more signal
[16] = test system: wheat germ agglutinin (Triticum aestivum), Alexa647-labelled; test: Alexa647-WGA lectin binding to printed small molecules – biochemical, small-molecule microarray, 635/667 nm fluorescence, artefact control for SMM control-protein annotation, profiling panel (AID 1140); conditions: WGA-A647 binding, 635 nm fluorescence, higher = more signal;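 further: score merges 667 nm feature emission with signal to noise over triplicate slides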
[17] = target: Luciferin 4-monooxygenase (Photinus pyralis) (UniProt P08659); test: inhibition of purified Photinus pyralis luciferase – biochemical, luminescence, purified enzyme, 2006 set, primary screen (AID 1141); conditions: purified firefly luciferase, SteadyGlo luminescence, 30 min; higher = more signal, called active from +8 up or from −8 down;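 further: cell-free assay with purified firefly luciferase at 100 ng per well in PBS; test concentration not given here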
Sequence of Luciferin 4-monooxygenase (Photinus pyralis) (P08659 whole entry, looked up): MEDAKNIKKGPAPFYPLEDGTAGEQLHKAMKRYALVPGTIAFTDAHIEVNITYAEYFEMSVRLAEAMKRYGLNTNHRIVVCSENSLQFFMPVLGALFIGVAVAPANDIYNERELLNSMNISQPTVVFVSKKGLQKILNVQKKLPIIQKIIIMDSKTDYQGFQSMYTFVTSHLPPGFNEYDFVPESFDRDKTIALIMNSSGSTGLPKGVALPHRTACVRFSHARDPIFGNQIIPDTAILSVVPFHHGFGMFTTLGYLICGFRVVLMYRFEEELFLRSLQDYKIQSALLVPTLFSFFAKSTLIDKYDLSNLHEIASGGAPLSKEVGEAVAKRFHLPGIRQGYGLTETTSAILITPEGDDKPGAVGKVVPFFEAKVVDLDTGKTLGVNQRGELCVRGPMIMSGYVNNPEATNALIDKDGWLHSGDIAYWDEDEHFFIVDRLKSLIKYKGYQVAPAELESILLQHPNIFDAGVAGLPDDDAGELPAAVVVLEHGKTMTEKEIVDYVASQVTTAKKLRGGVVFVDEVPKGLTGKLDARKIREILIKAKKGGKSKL

Sequence of Focal adhesion kinase 1 (Homo sapiens) (Q05397 whole entry, looked up): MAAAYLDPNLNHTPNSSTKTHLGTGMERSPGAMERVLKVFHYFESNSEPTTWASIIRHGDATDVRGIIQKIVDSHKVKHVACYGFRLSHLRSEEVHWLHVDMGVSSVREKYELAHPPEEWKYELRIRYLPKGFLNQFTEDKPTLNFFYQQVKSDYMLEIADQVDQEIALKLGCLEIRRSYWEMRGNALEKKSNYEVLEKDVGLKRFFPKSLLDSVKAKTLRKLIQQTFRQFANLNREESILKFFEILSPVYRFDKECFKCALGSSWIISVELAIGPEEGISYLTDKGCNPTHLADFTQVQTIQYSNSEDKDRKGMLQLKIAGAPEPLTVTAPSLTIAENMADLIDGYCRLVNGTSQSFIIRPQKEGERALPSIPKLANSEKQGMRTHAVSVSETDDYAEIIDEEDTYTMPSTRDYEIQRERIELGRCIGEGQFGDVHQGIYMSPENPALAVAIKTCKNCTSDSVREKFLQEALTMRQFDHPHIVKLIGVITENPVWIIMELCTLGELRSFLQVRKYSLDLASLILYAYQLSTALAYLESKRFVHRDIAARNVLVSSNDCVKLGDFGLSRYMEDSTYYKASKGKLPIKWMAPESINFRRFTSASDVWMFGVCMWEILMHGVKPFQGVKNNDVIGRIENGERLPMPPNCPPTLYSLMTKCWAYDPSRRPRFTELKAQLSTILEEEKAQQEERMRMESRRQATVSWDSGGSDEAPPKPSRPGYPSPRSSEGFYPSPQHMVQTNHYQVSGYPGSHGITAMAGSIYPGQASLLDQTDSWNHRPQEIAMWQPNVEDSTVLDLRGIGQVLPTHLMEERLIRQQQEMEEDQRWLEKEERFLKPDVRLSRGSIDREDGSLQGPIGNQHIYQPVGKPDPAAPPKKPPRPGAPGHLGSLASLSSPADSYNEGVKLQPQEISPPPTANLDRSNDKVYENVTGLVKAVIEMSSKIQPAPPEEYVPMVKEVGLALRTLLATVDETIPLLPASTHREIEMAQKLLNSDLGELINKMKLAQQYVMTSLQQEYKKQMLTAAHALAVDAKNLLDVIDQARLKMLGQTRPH
Sequence of Albumin (Bos taurus) (P02769 whole entry, looked up): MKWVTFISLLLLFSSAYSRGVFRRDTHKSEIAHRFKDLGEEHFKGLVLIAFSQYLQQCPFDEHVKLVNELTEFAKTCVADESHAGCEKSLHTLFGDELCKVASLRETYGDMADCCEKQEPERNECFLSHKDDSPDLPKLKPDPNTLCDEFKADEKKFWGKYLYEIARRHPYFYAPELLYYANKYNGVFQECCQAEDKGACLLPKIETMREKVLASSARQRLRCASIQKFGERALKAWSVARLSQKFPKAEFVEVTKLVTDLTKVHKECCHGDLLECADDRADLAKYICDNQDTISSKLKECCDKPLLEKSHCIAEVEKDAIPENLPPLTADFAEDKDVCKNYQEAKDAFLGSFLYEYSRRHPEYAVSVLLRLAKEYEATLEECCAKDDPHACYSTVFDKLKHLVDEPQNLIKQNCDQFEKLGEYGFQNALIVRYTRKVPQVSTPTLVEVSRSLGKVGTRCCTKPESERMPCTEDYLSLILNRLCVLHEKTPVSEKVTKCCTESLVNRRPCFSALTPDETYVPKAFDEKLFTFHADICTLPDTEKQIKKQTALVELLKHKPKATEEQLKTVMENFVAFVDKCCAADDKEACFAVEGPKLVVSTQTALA
Sequence of Concanavalin-A (Canavalia ensiformis) (P02866 whole entry, looked up): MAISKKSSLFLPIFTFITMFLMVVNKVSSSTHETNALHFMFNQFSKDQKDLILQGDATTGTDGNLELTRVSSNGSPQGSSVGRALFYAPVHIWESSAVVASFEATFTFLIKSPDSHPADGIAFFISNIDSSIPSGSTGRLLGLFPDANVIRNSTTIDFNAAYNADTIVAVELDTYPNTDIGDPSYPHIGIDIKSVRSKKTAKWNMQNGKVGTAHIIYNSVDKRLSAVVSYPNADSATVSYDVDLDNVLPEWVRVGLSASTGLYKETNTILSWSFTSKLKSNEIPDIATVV
Sequence of Follistatin (Homo sapiens) (P19883 whole entry, looked up): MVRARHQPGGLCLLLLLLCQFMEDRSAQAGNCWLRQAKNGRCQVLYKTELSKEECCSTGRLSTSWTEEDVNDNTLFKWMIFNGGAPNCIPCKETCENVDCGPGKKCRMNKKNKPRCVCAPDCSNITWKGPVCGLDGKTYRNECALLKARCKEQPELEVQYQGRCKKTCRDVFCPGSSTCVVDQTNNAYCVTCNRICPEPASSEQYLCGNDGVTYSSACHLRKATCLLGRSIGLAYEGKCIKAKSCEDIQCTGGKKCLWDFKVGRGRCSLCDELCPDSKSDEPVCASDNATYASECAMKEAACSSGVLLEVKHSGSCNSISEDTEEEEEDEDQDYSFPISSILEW
Sequence of Fibroblast growth factor 2 (Homo sapiens) (P09038 whole entry, looked up): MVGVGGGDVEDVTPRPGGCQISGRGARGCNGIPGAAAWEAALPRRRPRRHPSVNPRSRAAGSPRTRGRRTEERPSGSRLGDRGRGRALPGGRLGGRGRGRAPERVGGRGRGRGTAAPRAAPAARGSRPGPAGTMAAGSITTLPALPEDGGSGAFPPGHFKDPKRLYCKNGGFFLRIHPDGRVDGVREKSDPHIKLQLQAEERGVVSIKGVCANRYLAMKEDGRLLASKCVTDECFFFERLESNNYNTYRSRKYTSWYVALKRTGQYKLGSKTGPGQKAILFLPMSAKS

Row | Structure (SMILES) | composite z-score (Albumin (Bos taurus)) | composite Z-score [1] | composite z-score [2] | composite z-score [3] | composite z-score [4] | composite z-score [5] | composite z-score [6] | composite z-score (Sam68 (KHDRBS1)) | composite z-score [7] | composite z-score [8] | composite z-score [9] | composite z-score [10] | composite z-score [11] | composite z-score [12] | composite z-score [13] | composite z-score [14] | z-score [15] | composite z-score (Lefty1) | composite z-score [16] | z-score [17]
1 | COC(=O)[C@@]1(Cc2ccc(F)cc2)[C@H]2c3cc(C(=O)N4CCCC4)n(CCc4ccc(O)c(O)c4)c3C[C@H]2CN1C(=O)c1ccccc1 | 0.601 | 0.41 (inactive) | 1.26 | 0.89 | 0.83 | 1.83 | 0.543 | -1.03 | -0.113 | -0.697 | -0.371 | -0.253 | 0.842 | -2.54 | -0.411 | -0.751 | -0.692 | -0.49 | -0.312 | -7.51 (inactive)
2 | CCOC(=O)C[C@H]1[C@H](OC(=O)c2cc3ccccc3oc2=O)[C@@H](NC(=O)c2ccc(-c3ccccc3)cc2)c2cc(OCCCO)ccc2N1C(=O)c1ccccc1 | 0.551 | -0.0549 (inactive) | 0.242 | -0.0971 | 0.274 | 0.716 | -0.0433 | 1.32 | 0.475 | 0.858 | 0.942 | 1.2 | 0.309 | 0.711 | 1.34 | 0.92 | -1.24 | 1.16 | 0.997 | 0.207 (inactive)
3 | C=CCN1C(=O)[C@@]2(O[C@@H](CCn3cc([C@H](O)c4ccccc4)nn3)[C@H]([Si](C)(C)c3ccc(OC)cc3)[C@H]2C)c2cc(N3CCC3=O)ccc21 | 0.292 | 0.346 (inactive) | -0.132 | -0.189 | 0.489 | 0.901 | 0.249 | 0.636 | 0.163 | 0.0967 | 1.65 | 1.09 | -0.082 | -0.117 | 0.345 | 0.0863 | 2.25 | -0.127 | 0.552 | -1.21 (inactive)
4 | COC(=O)[C@@]1(Cc2ccc(OC)cc2)[C@H]2c3cc(C(=O)N(C)C)n(C[C@H](O)CO)c3C[C@H]2CN1C(=O)c1ccccc1 | 0.956 | -0.312 (inactive) | 0.301 | 0.462 | 0.782 | 2.24 | 0.828 | 0.833 | -1.29 | 0.863 | 0.396 | 1.2 | 1.17 | 0.904 | 0.291 | -1.16 | 0.193 | -0.908 | 1.34 | 0.543 (inactive)
5 | COC(=O)c1nc2oc1CC[C@@H](CO)NC(=O)N(C)Cc1cnnn1C[C@H](Cc1ccccc1)NC2=O | 0.771 | 0.15 (inactive) | -0.182 | -0.167 | 0.853 | 0.205 | 0.321 | -0.0671 | -0.873 | -0.343 | -0.0727 | -0.405 | -0.302 | 0.779 | -0.701 | -0.403 | 0.9 | -0.281 | 1.03 | 0.782 (inactive)
6 | CC(CO)N1C(=O)[C@@H]2[C@H]3C(=O)OCC=C[C@H]3OC23C=CCN(C(C)(C)C)C(=O)[C@@H]13 (stereo not given in full) | -0.0964 | 1.03 (inactive) | -0.242 | -0.125 | 0.852 | -0.856 | -0.604 | -1.05 | -0.508 | 0.251 | -1.15 | -0.833 | -0.367 | -0.591 | -0.187 | -0.0701 | -0.28 | -0.114 | -0.104 | -0.069 (inactive)
7 | COC1OC[C@]2(C)[C@H]3C4=C(CN2C(=O)OC(C)(C)C)[C@H](C)C(CO)C(CO)C4CC[C@@H]13 (stereo not given in full) | 1.1 | 0.0112 (inactive) | 0.239 | 0.35 | 0.805 | 2.88 | 0.875 | 1.31 | -0.675 | 1.17 | 2.1 | 1.24 | 1.14 | 0.998 | 1.05 | -0.636 | 2.03 | -0.664 | 1.41 | 0.0207 (inactive)
8 | CN1C(=O)C2C=CC(C(O)COCc3ccccc3)N(N(c3ccccc3)c3ccccc3)C2C1=O (stereo not given) | 0.319 | 0.453 (inactive) | 0.227 | -0.0173 | 0.412 | 1.62 | 0.0687 | 1.05 | -0.571 | 0.671 | 0.087 | 1.19 | 0.75 | 0.56 | 0.265 | -0.483 | 1.12 | 0.216 | 0.508 | -1.06 (inactive)
9 | COc1ccc([Si](C)(C)[C@@H]2[C@@H](CC(=O)N3Cc4ccccc4C[C@H]3CO)O[C@]3(C(=O)N(C)c4ccccc43)[C@H]2C)cc1 | 0.63 | 1.22 (inactive) | 0.215 | 0.014 | 0.723 | 0.475 | -0.0284 | 1.3 | 1.13 | 1.17 | 1.94 | 1.17 | 0.0712 | 0.855 | 1.52 | 1.68 | 0.0779 | 1.57 | 1.02 | -0.497 (inactive)
